Laboratory results: the supplement of paper PMC5940239
Unmarked numbers belong to inactive results.

test system: Madurella mycetomatis MM55; experiment: percent growth relative to solvent control; higher = less inhibition, active = 20 or less; conditions: 100 µM; 7 days

Compound | percent growth
COc1cc(-c2cc(-c3ccc(S(C)(=O)=O)cc3)cnc2N)ccc1O | 11.2% (active)
CC(C)(C)n1nc(Cc2cccc3ccccc23)c2c(N)ncnc21 | 69.6%
COc1cc(C2=NCCN2)ccc1-c1cn(-c2cccc(C3=NCCN3)c2)nn1 | 61%
COC(=O)c1cccc2oc(-c3cccc(OC)c3NC(=O)c3cc(-c4ccccc4)on3)nc12 | 123%
COc1cc(OC)cc(C(=O)NCC2Cc3cc(Cl)cc(-c4ccncc4)c3O2)c1 (stereo not drawn) | 55.9%
Cn1ncc2c(N3CCOCC3)nc(NCCc3c[nH]c4ccccc34)nc21 | 37.3%
CS(=O)(=O)c1ccccc1C(=O)N(Cc1ccccc1)c1ccccc1 | 91%
CC[C@@H]([C@H](C)O)n1ncn(-c2ccc(N3CCN(c4ccc(OC[C@@H]5CO[C@@](Cn6cncn6)(c6ccc(F)cc6F)C5)cc4)CC3)cc2)c1=O | 0.417% (active)
C[C@]1(O)C[C@@H](c2nc(-c3ccc4ccc(-c5ccccc5)nc4c3)c3c(N)nccn32)C1 | 133%
CCCn1c(CNc2ccccc2O)nc2ccccc21 | 91.1%
CCC(Sc1nc2ccccc2o1)C(=O)Nc1nnc(C)s1 (stereo not drawn) | 40.9%
CCc1nc2ccc(C(=O)NCc3ccc4c(c3)OCO4)cn2c1N(C)Cc1cccs1 | 44%
C[C@H]1COc2c(N3CCN(C)CC3)c(F)cc3c(=O)c(C(=O)O)cn1c23 | 89.5%
CCCCc1ccc(NC(=O)Nc2ccc(O[C@H]3CCCC[C@@H]3N(C)c3ccccc3)c(F)c2)cc1 | 122%
CN1CCN(S(=O)(=O)c2ccc(-c3ccc4c(Nc5ccc6nn[nH]c6c5)ccnc4c3)cc2)CC1 | 151%
Cc1cc(Cl)c(S(=O)(=O)N2CCCC2)cc1OCC(=O)NC1CCCCC1 | 104%
O=C(NC1CC1)c1ccc(CSCc2ccccc2Cl)o1 | 41.5%
O=C(Nc1nnc(S)s1)c1cc(Br)ccc1Cl | 97%
Cc1cc(Cl)ccc1NC(=O)CCc1ccc(S(=O)(=O)NCC(C)C)cc1 | 91.1%

Compound | percent growth
CC(C)c1ncc(-c2ccncc2)c([C@H]2CC[C@H](CNC(=O)c3cccnc3)CC2)n1 | 114%
NS(=O)(=O)c1cncc(-c2ccc3nccc(-c4cn[nH]c4)c3n2)c1 | 143%
COc1cccc(NC(=O)c2c(NC(=O)c3cccnc3)sc3c2CCC3)c1 | 50.9%
COc1ccc(-c2cncc3ccc(C(=O)NCCCn4ccnc4)nc23)cc1 | 109%
O=C(OCc1ccccc1)N1CCC(c2cc(-c3ccncc3)c(-c3ccc(F)cc3)[nH]2)CC1 | 117%
CCOc1ccc2cc(-c3nn(C(C)(C)C)c(N)c3C(N)=O)cnc2c1 | 98.2%
CC(=O)Oc1ccccc1C(=O)Nc1ncc([N+](=O)[O-])s1 | 104%
COc1cc(C2=NCCN2)ccc1-n1cc(-c2cccc(C3=NCCN3)c2)nn1 | 166%
O=C(c1[nH]nc2c1CCCC2)N1CCN(Cc2ccc3c(c2)OCO3)CC1 | 81.8%
CC(=O)NC[C@H]1CN(c2ccc(N3CCSCC3)c(F)c2)C(=O)O1 | 94.5%
O=C(C(Cc1c[nH]c2ccccc12)NS(=O)(=O)c1ccc(Cl)cc1)N1CCCCC1 (stereo not drawn) | 43.6%
Cc1cc(OCC(=O)Nc2ccc(C(C)C)cc2)n(C)c(=O)c1C#N | 96%
CCOc1ccccc1NC(C)C(=O)Nc1cc(C(F)(F)F)ccc1N1CCOCC1 (stereo not drawn) | 76.7%
Cc1ccc2cc(C3NC(=O)c4ccccc4N3)c(Cl)nc2c1 (stereo not drawn) | 139%
Cc1cc2nc(NC(=O)C(C)(C)C)nc(Cl)c2n1Cc1ccc(Cl)cc1 | 82.9%
O=C(NCCN1CCCC1)c1cc(NCCN2CCOCC2)nc2ccc(Cl)cc12 | 85.5%
CC(=O)NCC1CN(c2ccc(-c3ccc(CNCc4cn[nH]n4)cc3)c(F)c2)C(=O)O1 (stereo not drawn) | 125%
CCCCS(=O)(=O)Nc1ccc2cnn(C)c2c1 | 106%
CNc1snc(C)c1C(=O)NCCOc1ccc(OC)cc1 | 92.2%
